The values that follow come from PubChem BioAssay.

Molecules are shown by their SMILES.

The nature of one assay: COS7 lysate on small-molecule microarray, probe aHis, 635 nm (AID 1123).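 Further: z-score combines 667nm fluorescence intensity with signal-to-noise per printed compound spot.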 Particulars: COS7 cell lysate, fluorescence, higher = more signal.
Regarding `COCCOC(=O)N1C(=O)[C@@]2(c3cc(C#Cc4ccc(OC)cc4)ccc31)[C@H](c1ccc(O)cc1)N1[C@H](c3ccccc3)[C@H](c3ccccc3)OC(=O)[C@H]1[C@@H]2C(=O)NC[C@H](O)c1ccccc1`, the composite z-score came out at 1.04.

`O=C(C1N=C(c2ccc(OCCCO)cc2)N(c2ccccc2)O1)N1CCOCC1` (centres undefined): the composite z-score is 1.54.

`O=C1O[C@@H](c2ccccc2)[C@@H](c2ccccc2)N2[C@@H](c3ccc(OCCO)cc3)[C@]3(C(=O)Nc4ccccc43)[C@@H](C(=O)NC[C@H](O)c3ccccc3)[C@H]12` yielded a composite z-score of 1.67.

Compound `O=C(O)[C@@]1(CCS(=O)(=O)c2ccccc2)COC(c2ccc(OCCCO)cc2)=N1` returned a composite z-score of 1.63.

The compound `O=C1O[C@H](c2ccccc2)[C@H](c2ccccc2)N2[C@H]1[C@@H](C(=O)O)[C@]1(C(=O)Nc3ccc(C#CCCO)cc31)[C@H]2c1ccc(O)cc1` displayed a composite z-score of 0.651.

Consider `O=C1C2C=CC(C(O)C(c3ccccc3)c3ccccc3)N(n3cnnc3)C2C(=O)N1Cc1ccccc1` (centres undefined), for which the composite z-score was 2.61.

`CCOC(=O)C[C@H]1[C@H](OC(=O)c2ccc(C(=O)c3ccccc3)cc2)[C@@H](NC(=O)c2ccc(-c3ccccc3)cc2)c2cc(OCCCO)ccc2N1C(=O)c1ccccc1` yielded a composite z-score of 1.31.

As for `CN1C(=O)[C@]2(Cc3ccccc3)N=C(c3ccc(OCCCO)cc3)O[C@@H]2c2ccccc21`, the composite z-score was found to be 2.51.

Regarding `CC(CO)N1C(=O)[C@@H]2C3C(=O)OCCC/C=C\[C@H]3OC23C=CCN(c2ccc4ccccc4c2)C(=O)[C@@H]13` (some centres undefined), the composite z-score was -0.519.

On to `Cc1ccc(S[C@]2(C(=O)NC3CC3)CC(=O)N(C3Cc4ccccc4C3)[C@@H]2c2ccc(CO)cc2)cc1`, for which the composite z-score is 1.81.

The compound `COCCOC(=O)N1C(=O)[C@@]2(c3cc(C#CC4=CCCCC4)ccc31)[C@H](C(=O)Nc1nc3ccccc3s1)[C@H]1C(=O)O[C@H](c3ccccc3)[C@H](c3ccccc3)N1[C@@H]2c1ccc(OCCO)cc1` returned a composite z-score of 0.417.

As for `CC(C)C[C@@H]1NC(=O)[C@H]2C[C@@H](C(=O)NCCCCCCN)[C@@H](c3ccc(O)cc3)N2C1=O`, the composite z-score was determined as 2.16.

Consider `C=CCN(Cc1ccccc1)C(=O)C(c1cccs1)N(CCOCCO)C(=O)/C=C\C(=O)O` (centres undefined), for which the composite z-score is -0.25.

As for `O=C1OCCC/C=C\[C@H]2OC34C=CCN(CCN5CCOCC5)C(=O)[C@H]3N(CCCO)C(=O)[C@@H]4C12` (some centres undefined), the composite z-score was 3.72.

The compound `[N-]=[N+]=NCc1ccccc1C[C@]1(C(=O)N2CCOCC2)N=C(c2ccc(OCCCO)cc2)O[C@H]1c1ccccc1N=[N+]=[N-]` showed a composite z-score of 2.53.

Take `C=CCNC(=O)[C@H]1[C@@H]2C(=O)O[C@@H](c3ccccc3)[C@@H](c3ccccc3)N2[C@@H](c2ccccc2OCCO)[C@]12C(=O)Nc1ccc(C#CC3=CCCCC3)cc12`: the composite z-score is 1.19.

`C=CCN1C(=O)[C@@]2(O[C@@H](CCO)[C@H]([Si](C)(C)c3ccc(OC)cc3)[C@H]2C)c2cc(NC(=O)c3ccc(OC)cc3)ccc21` returned a composite z-score of 0.244.

In turn, `C=CCNC(=O)[C@H]1[C@@H]2C(=O)O[C@@H](c3ccccc3)[C@@H](c3ccccc3)N2[C@@H](c2ccc(OCCO)cc2)[C@]12C(=O)N(C(=O)OCCOC)c1ccccc12` had a composite z-score of 1.99.

In the case of `O=C1OCCC/C=C\[C@H]2OC34C=CCN(Cn5nnc6ccccc65)C(=O)[C@H]3N(CCCCCCO)C(=O)[C@@H]4C12` (some centres undefined), the composite z-score was found to be 2.13.

As to `COCCCNC(=O)C1N=C(c2ccc(OCCCO)cc2)N(c2ccccc2)O1` (centres undefined), the composite z-score worked out at 0.388.

Regarding `COc1ccc(CCNC(=O)[C@@H]2c3ccccc3C(=O)N(C3Cc4ccccc4C3)[C@H]2c2ccc(CO)cc2)cc1`, the composite z-score turned out to be 2.21.

`COC(=O)[C@@]1(Cc2ccc(OC)cc2)[C@H]2c3cc(C(=O)N4CCCC4)n(Cc4ccc(OC)c(OC)c4)c3C[C@H]2CN1C(=O)c1ccccc1` came in with a composite z-score of 2.74.

`COc1ccc([Si](C)(C)[C@H]2[C@H](CCO)O[C@@]3(C(=O)N(C)c4c(Br)cc(C)cc43)[C@@H]2C)cc1` yielded a composite z-score of 1.

In turn, `CCOC(=O)[C@H]1C/C=C/C[C@H](C(=O)OCC)C(=O)O[C@H]2[C@@H](OC)O[C@H](CO)[C@@H](OC(=O)Nc3cccc(F)c3)[C@@H]2OC1=O` returned a composite z-score of 1.86.

A further assay is described as follows: probe aLAP1 signal on lysate-treated microarray – cell lysate, small-molecule microarray, COS7 lysate, primary screen (AID 1124).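 Further: lysate comes from COS7 cells expressing LAP1 and is applied at 0.3 µg/mL; score merges spot fluorescence near 667 nm with signal-to-noise over triplicate slides.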 To be noted: probe aLAP1, fluorescence, higher = more signal.
Take `CCCN1C(=O)[C@]2(CCS(=O)(=O)c3ccccc3)N=C(c3ccc(OCCCO)cc3)O[C@@H]2c2ccccc21`: the composite z-score was -0.031.

`CC(C)(C)C(=O)N[C@@H](c1ccc(Cl)cc1)[C@]1(C)C[C@H]1C1CCCCC1` gave a composite z-score of 0.968.

Compound `COc1cc(CO)cc(I)c1O[C@H]1C=C(C(=O)NCCO)C[C@@H](N(CCN2CCOCC2)C(=O)C2CCOC2)[C@@H]1O` (some centres undefined) had a composite z-score of 0.459.

`C[C@]1(C(=O)NC2CC2)c2ccccc2C(=O)N(Cc2cc(C(F)(F)F)cc(C(F)(F)F)c2)[C@H]1c1ccc(CO)cc1` displayed a composite z-score of 0.283.

`COCCOC(=O)N1C(=O)[C@@]2(c3ccccc31)[C@H](c1ccccc1OCCO)N1[C@H](c3ccccc3)[C@H](c3ccccc3)OC(=O)[C@H]1[C@@H]2C(=O)Nc1nc2ccccc2s1`: the composite z-score came out at 1.69.

Compound `CC(=O)NCCCC[C@@H]1NC(=O)[C@@H]2C[C@H](C(=O)NCCCCCCNC(=O)CS)[C@H](c3cccc(OCCO)c3)N2C1=O` registered a composite z-score of 0.689.

Consider `CCCCC(=C=CC[C@@H](O)c1ccccc1OCCO)CCO`, for which the composite z-score was 0.257.

The compound `C=C(COC)/C(=C/C[C@H](OC(=O)c1ccncc1)c1ccc(OCCO)cc1)c1cnc2ccccc2c1` returned a composite z-score of 0.334.

With `COC(=O)[C@@]1(Cc2ccc(F)cc2)[C@@H]2[C@@H](CC(=O)[C@H]2CC(=O)C(=O)N(C)C)CN1C(=O)c1ccccc1`, the composite z-score is -0.171.

In turn, `NCCCCCNC(=O)[C@@H]1C[C@@H]2C(=O)N[C@@H](Cc3ccccc3)C(=O)N2[C@@H]1c1cccc(OCCO)c1` gave a composite z-score of 0.463.

With `Cc1ccc(C(C)CC(O)C2C=CC3C(=O)N(C)C(=O)C3N2NC(=O)OC(C)(C)C)o1` (centres undefined), the composite z-score amounted to 0.934.

`COCCOC(=O)N1C(=O)[C@@]2(c3cc(C#Cc4ccc(OC)cc4)ccc31)[C@H](c1ccc(O)cc1)N1[C@H](c3ccccc3)[C@H](c3ccccc3)OC(=O)[C@H]1[C@@H]2C(=O)NC[C@H](O)c1ccccc1` had a composite z-score of 0.693.

Regarding `O=C(C1N=C(c2ccc(OCCCO)cc2)N(c2ccccc2)O1)N1CCOCC1` (centres undefined), the composite z-score was 0.255.

As for `O=C1O[C@@H](c2ccccc2)[C@@H](c2ccccc2)N2[C@@H](c3ccc(OCCO)cc3)[C@]3(C(=O)Nc4ccccc43)[C@@H](C(=O)NC[C@H](O)c3ccccc3)[C@H]12`, the composite z-score was 0.759.

Compound `O=C(O)[C@@]1(CCS(=O)(=O)c2ccccc2)COC(c2ccc(OCCCO)cc2)=N1` returned a composite z-score of 0.0237.

In turn, `O=C1O[C@H](c2ccccc2)[C@H](c2ccccc2)N2[C@H]1[C@@H](C(=O)O)[C@]1(C(=O)Nc3ccc(C#CCCO)cc31)[C@H]2c1ccc(O)cc1` showed a composite z-score of 0.514.

`O=C1C2C=CC(C(O)C(c3ccccc3)c3ccccc3)N(n3cnnc3)C2C(=O)N1Cc1ccccc1` (centres undefined): the composite z-score worked out at 0.599.

For the compound `CCOC(=O)C[C@H]1[C@H](OC(=O)c2ccc(C(=O)c3ccccc3)cc2)[C@@H](NC(=O)c2ccc(-c3ccccc3)cc2)c2cc(OCCCO)ccc2N1C(=O)c1ccccc1`, the composite z-score is 0.032.

Compound `CN1C(=O)[C@]2(Cc3ccccc3)N=C(c3ccc(OCCCO)cc3)O[C@@H]2c2ccccc21` registered a composite z-score of 0.824.

As to `CC(CO)N1C(=O)[C@@H]2C3C(=O)OCCC/C=C\[C@H]3OC23C=CCN(c2ccc4ccccc4c2)C(=O)[C@@H]13` (some centres undefined), the composite z-score is -0.377.

The compound `Cc1ccc(S[C@]2(C(=O)NC3CC3)CC(=O)N(C3Cc4ccccc4C3)[C@@H]2c2ccc(CO)cc2)cc1` showed a composite z-score of 0.845.

As for `COCCOC(=O)N1C(=O)[C@@]2(c3cc(C#CC4=CCCCC4)ccc31)[C@H](C(=O)Nc1nc3ccccc3s1)[C@H]1C(=O)O[C@H](c3ccccc3)[C@H](c3ccccc3)N1[C@@H]2c1ccc(OCCO)cc1`, the composite z-score was 0.338.

Compound `CC(C)C[C@@H]1NC(=O)[C@H]2C[C@@H](C(=O)NCCCCCCN)[C@@H](c3ccc(O)cc3)N2C1=O` gave a composite z-score of 0.627.

For the compound `C=CCN(Cc1ccccc1)C(=O)C(c1cccs1)N(CCOCCO)C(=O)/C=C\C(=O)O` (centres undefined), the composite z-score was -0.658.

In turn, `O=C1OCCC/C=C\[C@H]2OC34C=CCN(CCN5CCOCC5)C(=O)[C@H]3N(CCCO)C(=O)[C@@H]4C12` (some centres undefined) came in with a composite z-score of 1.6.

Take `[N-]=[N+]=NCc1ccccc1C[C@]1(C(=O)N2CCOCC2)N=C(c2ccc(OCCCO)cc2)O[C@H]1c1ccccc1N=[N+]=[N-]`: the composite z-score was found to be 0.798.

`C=CCNC(=O)[C@H]1[C@@H]2C(=O)O[C@@H](c3ccccc3)[C@@H](c3ccccc3)N2[C@@H](c2ccccc2OCCO)[C@]12C(=O)Nc1ccc(C#CC3=CCCCC3)cc12` yielded a composite z-score of 1.37.

As for `C=CCN1C(=O)[C@@]2(O[C@@H](CCO)[C@H]([Si](C)(C)c3ccc(OC)cc3)[C@H]2C)c2cc(NC(=O)c3ccc(OC)cc3)ccc21`, the composite z-score stood at 0.0327.

As for `C=CCNC(=O)[C@H]1[C@@H]2C(=O)O[C@@H](c3ccccc3)[C@@H](c3ccccc3)N2[C@@H](c2ccc(OCCO)cc2)[C@]12C(=O)N(C(=O)OCCOC)c1ccccc12`, the composite z-score is 0.503.

For the compound `O=C1OCCC/C=C\[C@H]2OC34C=CCN(Cn5nnc6ccccc65)C(=O)[C@H]3N(CCCCCCO)C(=O)[C@@H]4C12` (some centres undefined), the composite z-score was -0.368.

With `COCCCNC(=O)C1N=C(c2ccc(OCCCO)cc2)N(c2ccccc2)O1` (centres undefined), the composite z-score is -0.193.

With `COc1ccc(CCNC(=O)[C@@H]2c3ccccc3C(=O)N(C3Cc4ccccc4C3)[C@H]2c2ccc(CO)cc2)cc1`, the composite z-score was 0.0554.

For the compound `COC(=O)[C@@]1(Cc2ccc(OC)cc2)[C@H]2c3cc(C(=O)N4CCCC4)n(Cc4ccc(OC)c(OC)c4)c3C[C@H]2CN1C(=O)c1ccccc1`, the composite z-score was 0.601.

`COc1ccc([Si](C)(C)[C@H]2[C@H](CCO)O[C@@]3(C(=O)N(C)c4c(Br)cc(C)cc43)[C@@H]2C)cc1` came in with a composite z-score of 0.0847.

`CCOC(=O)[C@H]1C/C=C/C[C@H](C(=O)OCC)C(=O)O[C@H]2[C@@H](OC)O[C@H](CO)[C@@H](OC(=O)Nc3cccc(F)c3)[C@@H]2OC1=O`: the composite z-score amounted to 0.903.
